Our source for the Potency, activation and outcome values is PubChem BioAssay (NCATS).

For test [1], the target named is DNA repair nuclease/redox regulator APEX1 (Homo sapiens) (UniProt P27695). The experiment in a line: qHTS FP-Based Assay for Inhibitors of the Human Apurinic/apyrimidinic Endonuclease 1 (APE1) (AID 2573). Also: potency is read from the fitted curve at half-maximal effect. The source says: The apurinic/apyrimidinic endonuclease APE1 is the primary mammalian enzyme responsible for the removal of abasic (or AP) sites in DNA and functions centrally in the base excision DNA repair (BER) pathway. […] Thus, targeting APE1 could improve the efficacy of current treatment paradigms by promoting selective sensitization or protection of diseased and normal cells, respectively.
Sequence of DNA repair nuclease/redox regulator APEX1 (Homo sapiens) (P27695 whole entry, looked up): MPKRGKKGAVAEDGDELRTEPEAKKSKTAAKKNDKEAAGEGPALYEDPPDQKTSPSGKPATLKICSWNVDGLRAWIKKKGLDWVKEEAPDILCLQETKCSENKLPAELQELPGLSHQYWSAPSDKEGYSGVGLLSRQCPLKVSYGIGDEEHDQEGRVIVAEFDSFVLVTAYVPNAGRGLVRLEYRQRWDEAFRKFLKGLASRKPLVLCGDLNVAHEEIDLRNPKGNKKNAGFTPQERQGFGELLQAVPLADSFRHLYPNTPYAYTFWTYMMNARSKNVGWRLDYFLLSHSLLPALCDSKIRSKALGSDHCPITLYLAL
In order to gain insight into the mode of action of confirmed APE1 inhibitors, we implemented a miniaturized fluorescence polarization assay designed to report on compounds which competitively displace ds-DNA substrate. The fluorescence polarization assay has been implemented in 384- and 1536-well format for binding of TAMRA-labeled double-stranded DNA probe not containing a quencher. The binding of protein to DNA is inhibited by ATA, a general inhibitor of APE1 activity.
See also related primary fluorogenic assay (AID 2517).
Assay Provider: David M. Wilson, III, National Institute on Aging, NIH
Screening Center PI: Austin, C.P.
Screening Center: NIH Chemical Genomics Center [NCGC]
1. Substrate: 50 nM final concentration of TAMRA/BHQ-2 substrate dispensed throughout the plate.
2. Enzyme: […] nM APE1 final concentration in columns 1, 2, 5-48. Column 1 is neutral (100% activity)
3. Control: Pintool transfer of control inhibitor NSC-13755 to column 2 of all assay plates. Two-fold, 16 pt dilution in duplicate to produce final concentrations in the […] uM - […] nM range.
3. Buffer columns in columns 3 and 4 were used as negative control (no enzyme).
Three uL of enzyme were dispensed to 1536-well Greiner black solid bottom plates. Compounds (23 nL) were transferred via Kalypsys pintool. The plates were incubated for 15 min at room temperature, and then 1 uL of substrate solution was added to start the reaction. The plates were immediately transferred into ViewLux High-throughput CCD imager (Perkin-Elmer) in order to measure the reaction progress in kinetic mode (three reads every 60 seconds) using 525 nm excitation and 598 nm emission fluorescence protocol. The fluorescence intensity difference between the third and the first time points was used to compute reaction progress.
(In general: qHTS replaces the single test concentration by a dilution series.)

For test [2], the target named is DNA polymerase eta (Homo sapiens) (UniProt Q9Y253). As to the kind of experiment: qHTS for Inhibitors of Polymerase Eta: Confirmatory Assay for Cherry-picked Compounds (AID 720502). Also: potency is read from the fitted curve at half-maximal effect. The conditions noted are these: Pol eta primer extension, TAMRA/BHQ fluorescence, 10 min. An outline of the steps:
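Human Pol eta (10 nM) was preincubated with compounds for 15 min at room temperature before adding 50 nM (final) DNA substrate: primer plus TAMRA reporter strand annealed to a BHQ-2-labeled template. Fluorescence (ex 525/em 598 nm) was read at 0 and 10 min.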

The nature of test [3]: qHTS assay for small molecule activators of the nuclear factor-kappa B (NF-kB) signaling pathway (AID 651749; active = well fitted activation curve with a large enough effect in the signal ratio; the % refers to the signal ratio; also: series mostly up to about 77 µM). The conditions noted are these: NF-kB-bla ME-180 cells, beta-lactamase FRET ratio, 16 h; hits give high values. The gist of the method: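 Activation measured after 16 hr compound treatment at 37C, 5% CO2, of 2,000 ME-180 cells/well stably expressing an NF-kB response element–driven beta-lactamase reporter, via FRET-disruption fluorescence.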

Test [4] is described as follows: Counterscreen for APE1 Inhibitors: Fluorescent Dye Displacement Assay (AID 2564).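 Also: loss of thiazole orange fluorescence as the dye is displaced from duplex DNA.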 The gist of the method:
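Counterscreen flags promiscuous DNA binders: compounds displacing ThO from duplex DNA (abasic THF site, 50 nM) reduce 540 nm emission (480 nm excitation). ThO 250 nM final; Tris-HCl pH 7.5 with NaCl, MgCl2 and Tween-20.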
For orientation: Counterscreens check selectivity or assay interference.

Test [5] concerns the target Cytochrome P450 3A4 (Homo sapiens) (UniProt P08684). The experiment in a line: qHTS Assay for Activators of Cytochrome P450 3A4 (AID 885). Also: nearly all actives have a fitted effect of over 65% in size. Also: potency is read from the fitted curve at half-maximal effect. The gist of the method:
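Luminescent readout of luciferin formed from 25 uM Luciferin-PPXE (KM level) by 20 nM CYP3A4 in 200 mM KPO4, with 60 min NADPH-driven reaction at room temperature after 10 min compound exposure. Ketoconazole (57 uM) defined 100% inhibition.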

For test [6], the target named is Androgen receptor (Homo sapiens) (UniProt P10275). As to the kind of experiment: qHTS assay for small molecule agonists of androgen receptor signaling (AID 588515; active = well fitted curve in the direction sought with a large enough effect in the signal ratio, with a control signal flat; the % refers to the signal ratio). The conditions noted are these: AR-UAS-bla HEK293, beta-lactamase ratio, agonist 16 h; hits give high values. An outline of the steps:
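Stimulation of an AR-responsive β-lactamase reporter in GripTite HEK293 cells was measured after 16 h compound exposure at 37 °C, via CCF4 fluorescence after 2 h RT. EC50 from Hill fits, normalized to R1881 at 30 nM.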

The target of test [7] is Ubiquitin carboxyl-terminal hydrolase 1 (Homo sapiens) (UniProt O94782). The experiment in a line: Inhibitors of USP1/UAF1: Pilot qHTS (AID 504865).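 Also: rhodamine fluorescence freed from ubiquitin-rhodamine substrate followed over time; top concentration of the series differs between compounds; nearly all actives have a fitted effect of over 35% in size.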 The gist of the method:
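USP1/UAF1 complex (1nM) preincubated with compound 15 min at room temperature, then Ub-Rho substrate (150nM final) added. Fluorescence read kinetically at 480/540 nm, 6 reads every 60 seconds. Buffer: 50mM HEPES pH 7.8, 0.5mM EDTA, 0.1 mg/ml BSA, 1mM TCEP, 0.01% Tween-20.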

Test [8] concerns the target DNA dC->dU-editing enzyme APOBEC-3G (Homo sapiens) (UniProt Q9HC16). The experiment in a line: qHTS for inhibitors of Vif-A3G interactions: Validation (AID 588379). The gist of the method: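 Yellow fluorescence (Ex 488, Em 500-530) of Vif-coexpressing HeLa A3G-eYFP cells, scanned by Acumen cytometer, reports blocked A3G degradation. Cells plated at 700/well overnight at 37 deg C before compound addition, then a further overnight compound incubation at 37 deg C.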

Test [9] addresses Androgen receptor (Homo sapiens) (UniProt P10275). As to the kind of experiment: qHTS assay for small molecule antagonists of androgen receptor signaling (AID 588516; active = well fitted curve in the direction sought with a large enough effect in the signal ratio, with a control signal flat, not every such curve was filed as active; the % refers to the signal ratio). The gist of the method: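 AR-UAS-bla-GripTite HEK 293 cells (2000/well, 5 h at 37 C) received compound titrations, then R1881 at 10 nM final; after 16 h at 37 C, CCF4 dye 2 h RT, beta-lactamase fluorescence read; IC50 from Hill fits.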

Structures are written as SMILES. Several values for one entry are separate records, joined by “and”; a condition that tells them apart may be missing. Identical values can stand only once. A number with no mark means an inactive call. Inconclusive results are not listed. Some of the results follow. A call without a number means that no potency is given here. Activity calls are given as the source filed them. Unless noted, calls follow the shape of the dose curve; as a rule, active = well fitted curve in the direction sought with a large enough effect; inconclusive = small, poorly fitted or top-dose-only effect, or another doubt; inactive = no such curve, though single readings can be large; an effect the other way counts as inactive or inconclusive.

Sequence of Androgen receptor (Homo sapiens) (P10275 whole entry, looked up): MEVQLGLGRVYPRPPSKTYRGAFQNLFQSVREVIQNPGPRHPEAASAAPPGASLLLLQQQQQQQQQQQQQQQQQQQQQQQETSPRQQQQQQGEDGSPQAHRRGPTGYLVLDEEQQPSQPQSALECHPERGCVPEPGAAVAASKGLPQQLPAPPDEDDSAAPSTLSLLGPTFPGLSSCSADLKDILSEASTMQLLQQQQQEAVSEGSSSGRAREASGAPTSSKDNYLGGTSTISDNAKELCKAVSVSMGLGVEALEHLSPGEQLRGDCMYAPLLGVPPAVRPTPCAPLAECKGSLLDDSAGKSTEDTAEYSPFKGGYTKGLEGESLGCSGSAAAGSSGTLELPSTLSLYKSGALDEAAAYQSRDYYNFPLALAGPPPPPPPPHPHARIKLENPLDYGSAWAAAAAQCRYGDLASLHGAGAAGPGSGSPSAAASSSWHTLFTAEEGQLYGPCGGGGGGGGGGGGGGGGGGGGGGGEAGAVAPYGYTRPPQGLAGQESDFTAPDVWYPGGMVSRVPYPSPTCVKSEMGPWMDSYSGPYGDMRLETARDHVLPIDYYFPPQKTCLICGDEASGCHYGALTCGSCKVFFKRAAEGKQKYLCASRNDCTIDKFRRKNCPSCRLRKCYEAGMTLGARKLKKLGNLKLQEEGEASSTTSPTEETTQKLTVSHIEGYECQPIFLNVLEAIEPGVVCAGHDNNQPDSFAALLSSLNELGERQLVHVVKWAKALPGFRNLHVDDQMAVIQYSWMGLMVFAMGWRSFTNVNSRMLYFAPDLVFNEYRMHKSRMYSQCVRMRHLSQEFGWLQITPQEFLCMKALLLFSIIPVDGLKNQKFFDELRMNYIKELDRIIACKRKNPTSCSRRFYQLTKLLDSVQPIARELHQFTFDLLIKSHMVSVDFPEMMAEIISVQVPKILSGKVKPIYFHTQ
Sequence of Cytochrome P450 3A4 (Homo sapiens) (P08684 whole entry, looked up): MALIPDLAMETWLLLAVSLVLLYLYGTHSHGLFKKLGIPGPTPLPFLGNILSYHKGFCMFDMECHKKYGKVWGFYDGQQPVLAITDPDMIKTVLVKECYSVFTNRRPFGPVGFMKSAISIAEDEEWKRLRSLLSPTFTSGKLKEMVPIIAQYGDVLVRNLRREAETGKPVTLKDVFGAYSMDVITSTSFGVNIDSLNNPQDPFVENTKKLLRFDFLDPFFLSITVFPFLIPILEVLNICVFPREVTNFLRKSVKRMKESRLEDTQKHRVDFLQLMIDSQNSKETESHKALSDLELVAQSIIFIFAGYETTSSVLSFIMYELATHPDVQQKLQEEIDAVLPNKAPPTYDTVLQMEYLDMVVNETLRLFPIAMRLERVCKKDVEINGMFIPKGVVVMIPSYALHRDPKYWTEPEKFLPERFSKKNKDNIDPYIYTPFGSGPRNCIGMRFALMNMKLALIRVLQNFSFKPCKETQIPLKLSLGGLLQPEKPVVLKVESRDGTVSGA
Sequence of DNA dC->dU-editing enzyme APOBEC-3G (Homo sapiens) (Q9HC16 whole entry, looked up): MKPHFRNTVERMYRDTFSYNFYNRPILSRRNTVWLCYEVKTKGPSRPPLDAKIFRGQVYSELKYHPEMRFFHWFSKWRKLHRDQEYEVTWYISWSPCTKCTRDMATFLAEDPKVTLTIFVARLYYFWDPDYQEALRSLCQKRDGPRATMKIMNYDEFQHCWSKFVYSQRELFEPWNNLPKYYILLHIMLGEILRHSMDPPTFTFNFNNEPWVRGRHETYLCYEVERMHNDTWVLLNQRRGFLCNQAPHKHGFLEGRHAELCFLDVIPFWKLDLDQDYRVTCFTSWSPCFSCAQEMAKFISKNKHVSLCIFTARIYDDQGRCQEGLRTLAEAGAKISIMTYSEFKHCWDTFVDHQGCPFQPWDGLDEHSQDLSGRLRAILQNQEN
Sequence of DNA polymerase eta (Homo sapiens) (Q9Y253 whole entry, looked up): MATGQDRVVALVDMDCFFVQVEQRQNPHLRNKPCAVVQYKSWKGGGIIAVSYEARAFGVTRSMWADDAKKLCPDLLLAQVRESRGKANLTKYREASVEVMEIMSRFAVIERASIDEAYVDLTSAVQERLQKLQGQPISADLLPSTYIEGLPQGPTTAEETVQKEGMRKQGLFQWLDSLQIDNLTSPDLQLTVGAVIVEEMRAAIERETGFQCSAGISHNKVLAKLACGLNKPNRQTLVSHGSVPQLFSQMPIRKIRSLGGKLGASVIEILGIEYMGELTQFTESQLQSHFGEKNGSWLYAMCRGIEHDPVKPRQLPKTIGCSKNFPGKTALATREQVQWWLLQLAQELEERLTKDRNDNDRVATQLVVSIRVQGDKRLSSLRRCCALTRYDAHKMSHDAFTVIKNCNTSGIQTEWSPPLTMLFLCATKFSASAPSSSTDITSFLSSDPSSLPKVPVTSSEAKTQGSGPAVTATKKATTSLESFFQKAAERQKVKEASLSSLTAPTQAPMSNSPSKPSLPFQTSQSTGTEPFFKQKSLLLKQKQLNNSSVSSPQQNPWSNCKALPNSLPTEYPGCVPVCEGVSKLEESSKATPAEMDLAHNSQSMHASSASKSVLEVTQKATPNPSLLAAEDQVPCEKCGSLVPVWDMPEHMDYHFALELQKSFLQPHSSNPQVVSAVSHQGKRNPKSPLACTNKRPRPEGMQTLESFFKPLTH
Sequence of Ubiquitin carboxyl-terminal hydrolase 1 (Homo sapiens) (O94782 whole entry, looked up): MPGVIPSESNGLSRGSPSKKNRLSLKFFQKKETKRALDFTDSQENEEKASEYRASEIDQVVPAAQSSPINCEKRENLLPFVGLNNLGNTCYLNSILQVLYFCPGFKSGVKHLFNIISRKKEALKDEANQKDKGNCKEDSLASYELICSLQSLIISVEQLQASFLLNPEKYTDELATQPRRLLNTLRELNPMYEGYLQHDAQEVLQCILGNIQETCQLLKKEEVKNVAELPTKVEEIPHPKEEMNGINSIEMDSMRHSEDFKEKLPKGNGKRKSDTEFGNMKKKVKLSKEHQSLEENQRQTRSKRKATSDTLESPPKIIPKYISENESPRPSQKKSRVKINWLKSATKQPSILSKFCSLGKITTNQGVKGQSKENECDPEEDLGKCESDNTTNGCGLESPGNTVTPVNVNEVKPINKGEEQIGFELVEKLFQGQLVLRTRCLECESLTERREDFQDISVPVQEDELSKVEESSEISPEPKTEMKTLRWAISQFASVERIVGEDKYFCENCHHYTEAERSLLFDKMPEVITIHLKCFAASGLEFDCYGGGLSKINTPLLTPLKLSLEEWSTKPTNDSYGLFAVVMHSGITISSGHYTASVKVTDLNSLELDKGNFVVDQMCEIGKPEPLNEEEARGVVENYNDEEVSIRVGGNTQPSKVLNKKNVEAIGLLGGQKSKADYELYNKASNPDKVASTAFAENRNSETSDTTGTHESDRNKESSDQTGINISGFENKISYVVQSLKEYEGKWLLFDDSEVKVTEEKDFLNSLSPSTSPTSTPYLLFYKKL

`N#Cc1ccccc1CN1C(=O)S/C(=C/c2cccn2-c2cccc(C(=O)O)c2)C1=O`: in test [1], the Potency result is “inactive”. Moreover, the Potency in [2] was 60.1 µM (active). For the compound `CC(C)(C)C(=O)C1C(=O)c2ccccc2C1=O`, the activation in [3] was 1.49%. On to `Cc1ccc(-c2nc(SCC(=O)Nc3ccccc3OC(F)F)c3c(C)c(C(=O)O)sc3n2)cc1`, for which, in [4], the compound was classed as inactive. Also, the Potency in [1] is 11.2 µM (active). As for `C/C=C1/C(=O)C[C@H]2[C@@H]3CCC4=CC(=O)CC[C@]4(C)[C@H]3CC[C@]12C`, in [5], the Potency was 1 µM (active). On to `O=Nc1ccc(Nc2ccccc2)cc1`, for which the activation in test [3] was -1.21% and -2.86%. Regarding `C=CC(=O)OCCCCCCOC(=O)C=C`, the Potency entry in [5] is “inactive”. Also, the activation in test [6] was 1.98%. Regarding `CC(C)(C)C(=O)OCc1nc(-c2ccc(O)c(O)c2)cs1`, the Potency entry in test [1] is “inactive”. Take `Cc1cc(-c2ccc(N=Nc3cc(S(=O)(=O)O)c4ccccc4c3N)c(C)c2)ccc1N=Nc1cc(S(=O)(=O)O)c2ccccc2c1N`: the Potency entry in test [5] is “inactive”.

As for `CCCCCCCC/C=C\CCCCCCCC(=O)N(CCO)CCO`, the Potency result in test [5] was “inactive”. Take `Cc1ccc(Cc2cnc(N)s2)o1`: in test [4], the call was inactive. `CC(=O)CC(=O)Nc1ccccc1`: in [3], the activation was -0.0343% and 0.349%. Regarding `CCN(CC)c1ccc(N)cc1`, the Potency result in test [5] was “inactive”. As for `Oc1cc2c(cc1O)[C@H]1c3ccc(O)c(O)c3OC[C@@]1(O)C2`, the Potency entry in test [5] and in test [7] was “inactive” throughout. The call in [8] was inactive.

Regarding `O=C(Cl)c1ccc([N+](=O)[O-])cc1`, the figures for the activation in test [6] and in [3] were 25.7% and -1.16%, respectively. Also, the result in test [9] was inactive. Turning to `O=[N+]([O-])c1cc(N(CCO)CCO)ccc1NCCO`, the activation in [6] was 15% and 1.64%; in test [3], -0.608% and 1.27%. For the same compound, the call in [9] was inactive. Regarding `Cc1cc(C)c2nc(-c3ccco3)cc(C(=O)O)c2c1`, in [4], the result was inactive. Also, in test [1], the Potency result was “inactive”.

On to `Nc1ccc(-c2ccc(N)c(O)c2)cc1O`, for which the activation in test [6] was 4.81%.

Regarding `O=C(O)/C=C/c1ccc(/C=C/C(=O)O)cc1`, the activation in [6] was -7.2%; in test [3] it was -0.449%. Take `C=CC(C)(O)CCCC(C)CCCC(C)CCCC(C)C` (stereo unspecified): the Potency entry in test [5] is “inactive”. In test [8], the compound was classed as inactive. Further, the activation in [3] is -0.414%. For the compound `CC1=C(/C=C/C(C)=C/C=C/C(C)=C/C=O)C(C)(C)CCC1`, in [5], the Potency result was “inactive”. The activation in test [3] was -2.37%. On to `N/C(=N\OC(=O)Nc1ccccc1)c1ccno1`, for which the compound was called inactive in [4]. For the same compound, the Potency result in test [1] was “inactive”.
